Measured values reported in PubChem BioAssay AID777 (Sanford-Burnham Center for Chemical Genomics, 2007).
The campaign covered roughly 96,000 compounds. About 19,000 (20%) were called active.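 Rule for the calls: active = blocking of liver enzyme CYP2C9 beyond about 50% at 5 µM (limit read from the data); inactive = the rest.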 These entries were drawn from the full list.

What follows are molecules tested against Cytochrome P450 2C9 (Homo sapiens) (UniProt P11712) (assay: blockers of cytochrome P450 2C9 activity – biochemical, luminescence, ADME assay, primary screen (AID 777)). Conditions: CYP2C9 Supersomes, luciferin-H conversion, at 5 µM, stronger effect = higher value.
Sequence of Cytochrome P450 2C9 (Homo sapiens) (P11712 whole entry, looked up): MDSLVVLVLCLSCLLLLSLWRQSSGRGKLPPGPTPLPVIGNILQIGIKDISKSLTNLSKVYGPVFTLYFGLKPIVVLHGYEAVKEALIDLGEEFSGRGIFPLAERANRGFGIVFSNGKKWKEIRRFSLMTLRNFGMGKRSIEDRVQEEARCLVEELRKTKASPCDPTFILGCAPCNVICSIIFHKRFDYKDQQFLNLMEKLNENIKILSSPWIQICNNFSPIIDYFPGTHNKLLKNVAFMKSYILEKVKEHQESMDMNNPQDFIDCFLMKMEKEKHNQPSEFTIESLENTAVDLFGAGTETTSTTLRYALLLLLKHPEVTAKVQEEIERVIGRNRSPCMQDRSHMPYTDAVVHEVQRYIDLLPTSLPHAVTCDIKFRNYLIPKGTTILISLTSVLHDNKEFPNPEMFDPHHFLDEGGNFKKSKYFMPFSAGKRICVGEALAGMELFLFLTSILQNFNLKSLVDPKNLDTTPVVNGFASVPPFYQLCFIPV

| Structure (SMILES) | inhibition |
| --- | --- |
| COc1ccc(Cl)cc1C(=O)NCc1cn(C)nc1C | 1.3% (inactive) |
| O=c1[nH][nH]c(C(F)(F)F)c1C=NCc1ccccc1Cl | 55.5% (active) |
| CCCCNC(=O)c1ccccc1NC(=O)c1ccccc1N(C)S(C)(=O)=O | -0.4% (inactive) |
| CCOc1ccccc1NC(=O)CCc1ccc(C)o1 | -185% (inactive) |
| Cn1cccc1C1(C(F)(F)F)NCCNC1=O (stereo not given) | 72% (active) |
| Cc1ccnc(N2CCCC(C(=O)Nc3cc(F)ccc3C)C2)n1 (stereo not given) | 90.4% (active) |
| CCSc1nnc(NC(=O)Cc2ccccc2OC)s1 | 42.4% (inactive) |
| CCOC(=O)N1CCN(S(=O)(=O)c2ccc(C(=O)Nc3ccc(F)cc3F)cc2)CC1 | 18.7% (inactive) |
| CCOC(=O)C1=NNC2(c3ccc(Cl)cc3)C(=O)N(c3cc(C)cc(C)c3)C(=O)C12 (stereo not given) | 64.1% (active) |
| c1ccc2[nH]c(NCCN3CCOCC3)nc2c1 | -29.7% (inactive) |
| O=C1C=C(c2ccc(Cl)cc2)C(=O)N1Nc1ccccc1 | 45.5% (inactive) |
| CCc1nnc(NS(=O)(=O)c2ccc(N=Cc3c(C)[nH]n(-c4ccc(C)cc4)c3=O)cc2)s1 | 17% (inactive) |
| O=C(CN1CCN(S(=O)(=O)c2ccc3ccccc3c2)CC1)NC(=O)NC1CCCCC1 | -18.3% (inactive) |
| CS(=O)(=O)c1ccc2nc(NC(=O)CN3CCCCCC3)sc2c1 | 25.1% (inactive) |
| O=C(NC1CCCCC1)C1CC(=O)N(CCc2ccccc2)C1 (stereo not given) | -4.8% (inactive) |
| CCN1CCc2c(C#N)c(NCc3ccccc3)nc(NCCO)c2C1 | 35.5% (inactive) |
| Cc1c(NC(=O)c2cc(-c3ccc(Cl)s3)nc3ccccc23)c(=O)n(-c2ccccc2)n1C | 29.3% (inactive) |
| O=C(Nc1nc2cc3c(cc2s1)OCCO3)c1cccc(S(=O)(=O)N2CCOCC2)c1 | 50.9% (active) |
| CCSC1=C(C#N)C(=O)n2c1cc1c2CCCC1 | -14.3% (inactive) |
| O=C(CN1C(=O)COc2ccccc21)NCCN1CCc2ccccc2C1 | 25% (inactive) |
| O=[N+]([O-])c1ccccc1/C=N/n1c(COc2ccccc2)n[nH]c1=S | 8.7% (inactive) |
| O=C(Nc1ccccc1)c1cccnc1Nc1ccccc1 | 1.5% (inactive) |
| COC(=O)c1ccc(OC(=O)c2nn(C)cc2Cl)c(OC)c1 | 58.9% (active) |
| COc1ccc(-c2nn(-c3ccccc3)cc2C(=O)Nc2nc(CC(C)=O)ns2)cc1 | 10.8% (inactive) |
| N#Cc1cc([N+](=O)[O-])ccc1Oc1cccc(/C=N/NC(=O)c2ccc(Cl)cc2)c1 | 59.3% (active) |

| Structure (SMILES) | inhibition |
| --- | --- |
| O=S(=O)(/N=C(/Nc1ccccn1)c1ccccc1)c1ccc(Cl)cc1 | 29% (inactive) |
| CCOc1cc(N2CCOCC2)c(OCC)cc1NC(=O)COC(=O)[C@H](Cc1c[nH]c2ccccc12)NC(C)=O | 45.8% (inactive) |
| COC(=O)COc1ccc(S(=O)(=O)N2CCOCC2)cc1 | -8.2% (inactive) |
| Cc1cc(C(=O)N2CCN(c3ccccn3)CC2)c(C)o1 | 12.4% (inactive) |
| COc1cccc2c1OCC1COc3c(c(=O)n(C)c(=O)n3C)C21 (stereo not given) | -6% (inactive) |
| CCOc1ccc(OCC)c(NC(=O)C(NS(=O)(=O)c2ccc3c(c2)oc(=O)n3C)C(C)C)c1 (stereo not given) | 17.9% (inactive) |
| CC/C(=N/Nc1ccccc1)c1cnnc(SC)n1 | 59% (active) |
| CCc1ccc(CNC(=O)C2CC(=O)N(CCc3ccc(C)cc3)C2)cc1 (stereo not given) | 54.1% (active) |
| Cc1cc2[nH]ncc2cc1NC(=S)NC(=O)c1ccccc1 | 97.8% (active) |
| COc1ccc(OCC(=O)NNC(=O)c2ccc(-c3ccccc3)cc2)cc1 | -3.2% (inactive) |
| Nc1c(C(=O)NCc2ccccc2)sc2nc3c(cc12)C(=O)CCC3 | 6% (inactive) |
| Cc1cc2cc(CN(Cc3cccs3)Cc3nnnn3CC3CCCO3)c(=O)[nH]c2cc1C (stereo not given) | -32.2% (inactive) |
| O=C(NCCC1=CCCCC1)C1CCN(Cc2cnn(-c3ccccc3)c2-n2cccc2)CC1 | 48.5% (inactive) |
| O=C(NCCc1ccccc1)c1ccc(NC2=NC3CS(=O)(=O)CC3S2)cc1 (stereo not given) | 0.2% (inactive) |
| O=S(=O)(c1ccc(Sc2nnc3ccccn23)nc1)N1CCOCC1 | -4.9% (inactive) |
| Cc1cc(C)cc(N(CC(=O)N2CC=C(c3ccccc3)CC2)S(=O)(=O)c2c(C)noc2C)c1 | 90.8% (active) |
| CC1(C)CC(CC(=O)O)C(=O)O1 (stereo not given) | 4.1% (inactive) |
| Cc1ccc2nc3n(c(=O)c2c1)CCC3 | 21% (inactive) |
| O=C(NC1CCCCC1)n1c(=O)oc2cc(S(=O)(=O)N3CCCCC3)ccc21 | -56.7% (inactive) |
| Cc1ccc(C(=O)c2c(NC(=O)c3ccccc3)sc(C)c2C)cc1 | 43% (inactive) |
| CCOC(=O)C(C)Oc1cccc2c(=O)n(CC(=O)N3CCc4ccccc43)ccc12 (stereo not given) | 9% (inactive) |
| O=C(NC1=NCCS1)c1ccc(Cl)s1 | 3.9% (inactive) |
| COc1ccccc1-c1nnc(SCC(=O)Nc2ccccc2)o1 | -62.2% (inactive) |
| CCc1c(C)sc(NC(=O)OC)c1C(=O)N1CCOCC1 | -10.7% (inactive) |
| COC(=O)c1sc2ncccc2c1OCc1ccc(Cl)cc1Cl | 9.3% (inactive) |

| Structure (SMILES) | inhibition |
| --- | --- |
| CCCC(=O)N1c2ccc(-c3csc(N)n3)cc2CC1C (stereo not given) | 34.6% (inactive) |
| CC(C)(C)c1ccc(C(=O)NNC(=O)Cc2ccccc2)cc1 | 6.1% (inactive) |
| N#C/C=C1\Sc2ccccc2C(=O)N1CC(=O)N1CCN(S(=O)(=O)c2ccccc2)CC1 | -15.4% (inactive) |
| CC(=O)Nc1ccc(NC(=O)c2sc3nc4c(c(-c5ccc(C)cc5)c3c2N)CCC4)cc1 | -4.6% (inactive) |
| N#C/C(=C(\O)CCl)c1nnc2n1CCCCC2 | 3.8% (inactive) |
| Cc1cc(/C=C2/SC(=O)N(CC(=O)OC(C)C)C2=O)c(C)n1C | 5.9% (inactive) |
| O=C(CN1C(=O)NC2(CCCC2)C1=O)Nc1ccc(F)c(F)c1F | -34.9% (inactive) |
| CC1(C)CC(O)C(CCC(O)c2ccccc2)C(C)(C)N1 (stereo not given) | -1.7% (inactive) |
| O=C(Cn1c(-c2ccccn2)nc2ccccc21)NCCN1CCOCC1 | -10.5% (inactive) |
| O=C(CN1CCN(c2ccccn2)CC1)NC1CCCCC1 | 23.5% (inactive) |
| Cc1nc2cc(-c3ccc(F)cc3)nn2c(N2CCOCC2)c1C | 8.9% (inactive) |
| Cc1ccc(-c2noc(CCC(=O)Nc3ccccc3N3CCN(C)CC3)n2)cc1 | 48.1% (inactive) |
| Cc1oc2nc(SCC(=O)NCc3cccnc3)nc(N)c2c1C | 14.4% (inactive) |
| CC(C)CCNC(=O)Cn1c(=O)oc2cc(S(=O)(=O)N3CC(C)CC(C)C3)ccc21 (stereo not given) | 51.3% (active) |
| Cc1cc(NC(=O)COC(=O)c2ccc(F)c(S(=O)(=O)N3CCOCC3)c2)no1 | -0.2% (inactive) |
| Cn1c(COc2ccc(Cl)cc2)nc2ccccc2c1=O | 43.9% (inactive) |
| CS(=O)(=O)N(CC(O)Cn1c2ccccc2c2ccccc21)c1cccc2ccccc12 (stereo not given) | 99.6% (active) |
| COC(=O)c1cc(S(=O)(=O)NC2CCN(Cc3ccccc3)CC2)cn1C | -9.6% (inactive) |
| CCC(=O)Nc1ccc(C(=O)Nc2cccc(OC)c2)cc1 | -13.5% (inactive) |
| O=S(=O)(/C=C/c1ccccc1)NCCc1ccccn1 | -35.1% (inactive) |
| COc1ccc(-c2nnc(SC(C)C#N)o2)cc1 (stereo not given) | 13.9% (inactive) |
| COCc1cc(C)nc2sc3c(=O)n(-c4cccc5ccccc45)nnc3c12 | 26.8% (inactive) |
| C=CCn1c(-c2ccc3[nH]c(C)c(C)c3c2)n[nH]c1=S | 31.1% (inactive) |
| O=C(COc1ccccc1)NCc1ccc2c(c1)OCO2 | 32.4% (inactive) |
| COc1cc(OC)c(NC(=O)c2ccc(Br)o2)cc1Cl | 38.8% (inactive) |

| Structure (SMILES) | inhibition |
| --- | --- |
| CC(C)CCOc1ccc(C(=O)C[N+]2(C)CCOCC2)cc1 | 11% (inactive) |
| Cc1c(NC(=O)/C=C/C(=O)O)cccc1[N+](=O)[O-] | -2.8% (inactive) |
| CCOc1cc(S(=O)(=O)NC2CC(C)(C)NC(C)(C)C2)ccc1F | -1.2% (inactive) |
| CCCOc1ccccc1C1CC(=O)Nc2cc3c(cc21)OCO3 (stereo not given) | 94.4% (active) |
| O=C(O)C1C2C=CC(C2)C1C(=O)N1CCN(CCO)CC1 (stereo not given) | 10.3% (inactive) |
| CC(C)(C)C(=O)Nc1ccc(C(=O)N/N=C/c2ccccc2OC(=O)c2ccc(Cl)cc2Cl)cc1 | 21.5% (inactive) |
| COc1ccccc1-c1c(C)nn2c(C)c(C(C)=O)cnc12 | 3.7% (inactive) |
| N/C(=N\OC(=O)CCC1CCCCC1)c1ccccn1 | 0.9% (inactive) |
| COCc1nnc(NC(=O)CS(=O)(=O)Cc2ccccc2)s1 | 24% (inactive) |
| COc1cnc(SCc2ccc(Cl)c(Cl)c2)nc1Cl | 16.5% (inactive) |
| Cc1no[n+]([O-])c1COc1ccccc1/C=C1\NC(=S)NC1=O | 30.2% (inactive) |
| COc1ccc(-c2cc(C(F)(F)F)n3nc(C(=O)N4CCOCC4)c(Cl)c3n2)cc1 | 0.7% (inactive) |
| C#CCN1CC(C)/C(=N/O)CC1C (stereo not given) | -28.8% (inactive) |
| O=C1c2ccccc2C(=O)N1c1ccccc1S(=O)C(F)(F)F (stereo not given) | -4% (inactive) |
| CCCOP(=O)(c1ccc(N(C)C)cc1)C(O)c1cc(OC)c(OC)c(OC)c1 (stereo not given) | -3.1% (inactive) |
| COc1ccc(-n2c(SCC(=O)NCc3cccs3)nnc2-c2ccoc2C)cc1 | 66.1% (active) |
| c1ccc(CCN2CN=C(Nc3nc4ccccc4o3)NC2)cc1 | 6.5% (inactive) |
| CCOC(=O)N1CCN(C(=O)CSc2ccc(Cl)cc2)CC1 | 42.4% (inactive) |
| CCc1ccccc1NC(=O)CSc1nnc([C@@H](NC(=O)OC(C)(C)C)C(C)CC)o1 (stereo not given in full) | 66.7% (active) |
| Cc1ccc(N2C(=O)CC(Sc3ncn[nH]3)C2=O)cc1 (stereo not given) | -1.5% (inactive) |
| CCN(CC)c1ccc2cc(C(=O)O)c(=O)oc2c1 | -7.5% (inactive) |
| Cc1cc(-c2ccc(/C=N/n3cnnc3)o2)c([N+](=O)[O-])cc1C | 50.5% (active) |
| CCCn1c(C(Cc2ccccc2)NC(=O)COC)nc2ccccc21 (stereo not given) | 74.5% (active) |
| c1ccc(Nc2nc(-c3ccncc3)cs2)nc1 | 92.9% (active) |
| O=C(Nc1ccon1)c1cccc(Cl)c1 | 17.5% (inactive) |
